Laboratory results as given in the supplement of paper PMC3334620.
In all, about 33,000 sequences were measured (“E-score (-0.5 to 0.5)”: median about -0.0034, highest 2% from about 0.25 on). The list comes from a sample in which the highest values are over-represented; it also holds similar and randomly drawn sequences.

Molecular target: T1, Yap3 (UniProt P38749)
T1 sequence: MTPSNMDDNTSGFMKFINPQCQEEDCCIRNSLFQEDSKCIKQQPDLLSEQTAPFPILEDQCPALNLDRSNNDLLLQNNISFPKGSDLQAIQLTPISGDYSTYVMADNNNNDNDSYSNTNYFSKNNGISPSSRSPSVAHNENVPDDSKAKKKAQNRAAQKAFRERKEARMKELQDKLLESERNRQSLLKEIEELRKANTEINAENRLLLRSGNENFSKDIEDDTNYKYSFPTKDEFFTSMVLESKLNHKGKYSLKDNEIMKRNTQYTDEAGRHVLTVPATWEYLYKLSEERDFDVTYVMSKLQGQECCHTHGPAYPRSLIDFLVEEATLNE
Experiment: PBM E-score (8-mer binding enrichment) (E-score (-0.5 to 0.5)); higher = stronger / more preferred TF binding
Details: protein concentration: 100 nM; construct: GST-full length
Outline: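 Yeast transcription factors, full-length or as DNA-binding domains, were expressed with a GST tag using PURExpress in vitro transcription/translation. At about 100-200 nM they were applied to universal all-10-mer Agilent arrays, double-stranded by primer extension on fresh or once-stripped slides. Fluorescent anti-GST detected bound protein, and masliner normalised the scans. E-scores for ungapped eight-base words, pooled with reverse complements, came from the Universal PBM Analysis Suite.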

| Sequence | PBM E-score |
| --- | --- |
| GTAGCCGA | -0.114 |
| AGTCGCGA | 0.272 |
| AGTGGAAC | -0.0961 |
| GCAATGTA | 0.0481 |
| AACATACT | 0.012 |
| ATTACAGG | 0.268 |
| GATACACC | 0.161 |
| AATCCTCT | -0.127 |
| TGGCCACA | -0.0477 |
| ACGTATTG | 0.111 |
| AATATTTC | 0.154 |
| TACAAATA | 0.299 |
| GATCAACA | -0.0544 |
| ATTTTATA | 0.331 |
| AAGGATTC | -0.129 |
| AATGCAAC | 0.104 |
| GGAACAAA | 0.311 |
| GACGGGGA | -0.164 |
| GTTACCAA | 0.221 |
| CTATTAAA | 0.135 |
| TACAACTA | -0.028 |
| ACATATAA | 0.29 |
| ATTTGTAA | 0.373 |
| CGCTATCC | 0.0718 |
| GGGTAGAC | -0.216 |

| Sequence | PBM E-score |
| --- | --- |
| AATAAAAT | 0.239 |
| GATATAAA | 0.21 |
| CTGTAATA | 0.113 |
| ATGCGCAC | 0.0993 |
| CTTGTCCA | -0.0307 |
| AATCTGCG | -0.0221 |
| CCGCTAGG | -0.128 |
| ATATTATC | 0.149 |
| CTATTTAA | 0.0559 |
| CAAATATG | 0.131 |
| GTCAGCAC | -0.0445 |
| AATTATTC | 0.256 |
| GAGCGTCC | -0.223 |
| AAGAGTAA | 0.0872 |
| CAGGTTAC | 0.0255 |
| GTATATAC | 0.0969 |
| ACAAGAAA | 0.268 |
| CCCAGCAC | -0.123 |
| CGTTCTGA | -0.106 |
| ATATCAAG | 0.26 |
| AACTAATA | 0.342 |
| CCAACATA | 0.305 |
| AATTACGG | 0.235 |
| CTGTAGTA | 0.281 |
| AGAATACG | 0.0873 |

| Sequence | PBM E-score |
| --- | --- |
| CTCCGTGA | -0.0971 |
| ACTTGTCT | -0.0439 |
| ATAATATC | 0.194 |
| CGACGTCA | 0.0828 |
| CGTAATAA | 0.29 |
| ATAAGGTG | -0.00609 |
| GATAATCA | 0.221 |
| CACCTGGG | -0.178 |
| CTAATATA | 0.235 |
| CGGCAGGC | -0.189 |
| AATAGTTC | 0.156 |
| CGTCGCTA | 0.11 |
| AACAAAAA | 0.307 |
| CGTATTAA | 0.0173 |
| TCAGTAGA | 0.0364 |
| GCAATCCA | 0.0882 |
| ACCTATTA | 0.11 |
| CTTATTTC | 0.251 |
| ACTTTACC | 0.149 |
| AAAATTAT | 0.257 |
| AGAACAAA | 0.291 |
| CATAATCG | 0.187 |
| ATTGGTAA | 0.304 |
| ATTTGACG | 0.138 |
| GGGATTGA | -0.173 |

| Sequence | PBM E-score |
| --- | --- |
| TATGGCCA | 0.0682 |
| CATGACAA | 0.143 |
| AGAGGTAA | -0.0121 |
| ATAGCGTG | -0.00896 |
| AGAATAAG | 0.11 |
| ATTCGTTC | 0.27 |
| CAGCCCCC | -0.384 |
| CAAGGGGG | -0.226 |
| CAATTTCC | 0.0859 |
| TTAACGAA | 0.179 |
| AGATTTGG | -0.12 |
| GCCAGGCA | -0.12 |
| AACATTAC | 0.149 |
| ATTGTTAA | 0.17 |
| AAATGAGT | 0.23 |
| AAAGAAAA | 0.18 |
| AAGTACTT | -0.202 |
| ACTTTACT | 0.284 |
| GGGAAATA | 0.0786 |
| AAATTATT | 0.275 |
| GAATAACA | 0.308 |
| ATTAACAC | 0.273 |
| CTCGTAAG | 0.257 |
| GTACAGAA | -0.00324 |
| AATAATCT | 0.31 |

| Sequence | PBM E-score |
| --- | --- |
| ACACTGAT | 0.0678 |
| AGAACAAT | 0.221 |
| ACATTTTC | 0.125 |
| GGTCCACC | -0.329 |
| AGAGAACA | 0.206 |
| AAGCACTT | -0.0376 |
| AAACGGAT | 0.277 |
| ACCTTATC | 0.0868 |
| CGTACCAA | 0.21 |
| TCCTTCAA | 0.026 |
| GTAATCTA | 0.319 |
| GATAAAAC | 0.219 |
| CTAAGTAC | 0.016 |
| GAATTAGA | 0.136 |
| ATTGCAAG | 0.0639 |
| GTTGGTAA | 0.149 |
| CGCACATA | -0.0836 |
| ATATATAT | 0.231 |
| ATCGATGC | 0.133 |
| AGAGGAAG | -0.0758 |
| CACATACA | -0.0173 |
| ACATTACA | 0.131 |
| GTTTATTA | 0.268 |
| GCAATATA | 0.216 |
| CATCTCAA | 0.108 |

| Sequence | PBM E-score |
| --- | --- |
| CTACATTA | 0.11 |
| CTGGTCTA | -0.0194 |
| CCGCAAAA | 0.076 |
| CGTAGATA | 0.0847 |
| CCGCCACC | -0.155 |
| AAGCGGAC | -0.025 |
| CCTAACAG | 0.0154 |
| ATTAGGTC | 0.286 |
| ACCCGGGT | -0.12 |
| ATTTTATG | 0.21 |
| AATTTCGA | -0.00117 |
| AGAACACG | 0.0921 |
| CTAATGGA | -0.0109 |
| CAATTGGC | 0.179 |
| CTTTAAGA | 0.0783 |
| AAACATAG | -0.0382 |
| CCAGCACG | -0.128 |
| CATTAAGA | 0.0516 |
| CACAGGCA | 0.0714 |
| GTGCACTA | 0.0636 |
| GAAAAACC | 0.136 |
| AACGCGCC | -0.0619 |
| AACAAAGT | 0.221 |
| ATTGTTAC | 0.288 |
| CGGTTTTA | -0.106 |

| Sequence | PBM E-score |
| --- | --- |
| GGAACAAC | 0.157 |
| CGAAGTAA | 0.0985 |
| AACCATAA | 0.15 |
| AGATTCGC | -0.0247 |
| GCAGCAAA | -0.0366 |
| GACGAAAA | 0.264 |
| AGTAATAT | 0.295 |
| GTGTGTTA | 0.259 |
| AACAACAT | 0.191 |
| GTAGTCAA | -0.0796 |
| CGTCGCAG | -0.0218 |
| AATGATAC | 0.264 |
| GGAGCGCA | -0.261 |
| AACGGTCG | 0.105 |
| GTAAAATA | 0.117 |
| ATGGATAG | 0.0546 |
| TTAGTCAA | 0.27 |
| ATTACTCA | 0.299 |
| GTTACAAA | 0.225 |
| AAAGACTG | -0.0469 |
| GACTAATC | 0.175 |
| ACCCGCAA | -0.239 |
| ATAATCAT | 0.344 |
| ATTATGCC | 0.119 |
